Results on 38 compounds are retold here after PubChem BioAssay (NCI).

Molecules are shown by their SMILES. Where “and” joins values, the source holds several entries; their conditions need not be identical. Equal entries are not always repeated. Compounds without any hit were thinned out: in the full panel of roughly 79,000, 15% have a hit. A number with no mark means an inactive call. Calls of active or inactive are those of the source. Cut-off read from the data, not from the text of the source: active = growth inhibition above about 70%; inactive = the rest.

A short description of this assay: NCI Yeast Anticancer Drug Screen. Data for the mlh1 rad18 strain (AID 175). Conditions: S. cerevisiae mlh1 rad18 strain growth inhibition; at 50.0 µM (retest, dose inferred, filed as 5.0); stronger effect = higher value. The gist of the method:
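Test agents were incubated with a yeast strain of defined genotype (DNA damage repair defect). Inhibition of growth was derived by comparison with vehicle-exposed cultures.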
For the compound `COc1ccc2[nH]c3c(C)c4ccncc4c(C)c3c2c1`, the growth inhibition is 99% (active).

For the compound `CC(=O)OC1OC(CI)C(OC(C)=O)C(OC(C)=O)C1OC(C)=O` (stereo not drawn), the growth inhibition is 25%.

For `Cc1cc(NS(=O)(=O)c2ccc(N=Nc3cc(N=Nc4ccc(S(=O)(=O)Nc5cc(C)nc(C)n5)cc4)c4c(NC(=O)C(Cl)Cl)cccc4c3OC(=O)C(Cl)Cl)cc2)nc(C)n1` (tested in a mixture with another compound), the growth inhibition is 70% (active).

For the compound `Oc1cc2c(cc1C(c1ccc3c(c1)OCO3)N1CCN(C(c3ccc4c(c3)OCO4)c3cc4c(cc3O)OCO4)CC1)OCO2` (stereo not drawn), the growth inhibition is 94% (active).

As for `O=[N+]([O-])c1ccc(N/N=C/CC(O)(C(F)(F)F)C(F)(F)F)c([N+](=O)[O-])c1`, the growth inhibition is 98% (active).

On to `CCCc1cc(=O)oc2c3c(c4c(c12)OC(C)(C)CC4)O[C@@H](C)[C@H](C)[C@H]3O`, for which the growth inhibition was 93% (active).

With `O=Cc1cc(Br)ccc1O`, the growth inhibition is 94% (active) and 93% (active).

For `Cc1n(-c2ccccc2)c2c([n+]1Cc1ccc([N+](=O)[O-])cc1)C(=O)c1ccccc1C2=O`, the growth inhibition was 96% (active).

As for `Nc1ncnc2c1ncn2CCCl`, the growth inhibition is -4%.

Take `CN(C)CCCN=c1c2ccccc2n(O)c2cccc([N+](=O)[O-])c12`: the growth inhibition is 6%.

Regarding `CCOc1ccc2ccccc2c1C(Cc1ccc(Cl)cc1)NCCO` (stereo not drawn), the growth inhibition was 22%.

On to `COc1ccc(Oc2ccccc2N)cc1`, for which the growth inhibition was 96% (active).

Turning to `O=C1C(Cl)=C(Cl)C(Cl)(Cl)C(Cl)=C1Cl`, the growth inhibition was 99% (active).

Regarding `CCCCCCCCCCCC(=O)CN1CCOCC1`, the growth inhibition was 99% (active).

`CCC(C)(C)c1cc(O)c(C(C)(C)CC)cc1O`: the growth inhibition is 81% (active).

Regarding `CC[C@](O)(CC(=O)O[C@H]1C(=O)O[C@@H]2C[C@H]3C(C)=CC(=O)[C@@H](O)[C@]3(C)[C@H]3[C@@]4(O)OC[C@]32[C@@H]1[C@@H](C)[C@H]4O)C(C)C`, the growth inhibition was 97% (active).

Turning to `Nc1ccccc1Oc1ccc(Cl)cc1Cl`, the growth inhibition is 59%.

Consider `O=C1Nc2ccccc2C1(O)C/C(=N/O)c1ccc2ccccc2c1` (stereo not drawn), for which the growth inhibition was 64%.

Take `NNC(=O)c1ccc(NC(=O)CSc2nc3ccccc3s2)cc1`: the growth inhibition was 82% (active).

On to `C[C@H]1CC[C@H]([C@@H](C)[C@H]2[C@@H](O)C[C@H]3[C@@H]4CC[C@H]5C[C@@H](O)CC[C@]5(C)[C@H]4CC[C@]23C)NC1`, for which the growth inhibition was 97% (active) and 98% (active).

As for `CC(C)(c1ccc(O)cc1)c1ccc(O)cc1`, the growth inhibition was 64% and 68%.

On to `O=C1/C(=C/c2ccc(Cl)cc2)CNC/C1=C\c1ccc(Cl)cc1`, for which the growth inhibition was 75% (active) and 88% (active).

On to `CCN(CC)c1ccc(/C=C/c2ccnc3ccccc23)cc1`, for which the growth inhibition was 97% (active) and 98% (active).

Turning to `Oc1ccc(/C=N/NC(=S)NN2CCOCC2)nc1`, the growth inhibition was 95% (active).

Turning to `COc1ccc(-c2c(C#N)c(-c3ccc(C)cc3)n(NS(=O)(=O)c3ccccc3)c(=O)c2C#N)cc1`, the growth inhibition is 95% (active).

Regarding `c1ccc(-c2[nH]c3ccccc3c2-c2ccccn2)cc1`, the growth inhibition was 13%.

For `Nc1cc2c(cc1Cl)[nH]c(=O)c1cc(Cl)ccc12`, the growth inhibition was 40%.

For `C1=C(c2ccccc2)N(CCc2ccccc2)C(c2ccccc2)=CN1Cc1ccccc1`, the growth inhibition was 97% (active).

Turning to `COC(=O)c1nnn(-c2ccc(S(N)(=O)=O)cc2)c1N`, the growth inhibition was -23%.

Turning to `O=C1C(CN2CCOCC2)CCCC1CN1CCOCC1` (stereo not drawn), the growth inhibition was 97% (active).

Consider `c1ccc(-c2nc3ccccc3[nH]2)cc1`, for which the growth inhibition was 74% (active).

For the compound `O=Cc1cc([N+](=O)[O-])cc(CCl)c1O`, the growth inhibition was -28%.

As for `COC(=O)[C@]1(C)CCC[C@]2(C)c3ccc(C(C)C)cc3CC[C@@H]12`, the growth inhibition is 66%.

Turning to `CCOC(=O)c1ccc(NCc2ccc3ccccc3n2)cc1`, the growth inhibition was 57%.

As to `CCCCCCCCCCCCCCCC(=O)NCC[N+](C)(C)C`, the growth inhibition is 99% (active).

Regarding `OC(c1nc2ccccc2[nH]1)C(O)C(O)C(O)c1nc2ccccc2[nH]1` (stereo not drawn), the growth inhibition was -49%.

For `O=[N+]([O-])c1ccc(N/N=C(/C=N/Nc2ccc([N+](=O)[O-])cc2)C(O)C(O)C(O)CO)cc1` (stereo not drawn), the growth inhibition is 98% (active).

`c1ccc2c(c1)CNc1ccccc1-2`: the growth inhibition was 45%.
